# Source: the supplement of paper PMC10849652
# The full data set covers some 8,800 targets. This sample favours those with a hit. About 0.5% of all pairs of compound and target were hits. Values without a mark were called inactive.
# What was measured:
# Assay in all cases: log2 fold change, soluble protein after heating vs DMSO (PISA); higher = thermal stabilisation; K562 lysate, 10 uM; active = over 0.2 and 3.5 SD of the protein, either way, in both replicates (recomputed)
# [1] = compound: CCCS(=O)(=O)Nc1ccc(F)c(C(=O)c2c[nH]c3ncc(-c4ccc(Cl)cc4)cc23)c1F [vemurafenib]
# How it was run: (§1)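 Dounce homogenisation of K562 pellets in PBS pH 7.4 with 1 mM MgCl2 produced a crude extract, used at 1 mg/mL protein. Exposure to 10 μM compound lasted 30 min, and aliquots were then heated for 3 min across 48°C-58°C, pooled and brought to 0.5% NP-40 at 4°C. The supernatant after 21,000xg for 90 min was quantified by TMTpro 16plex LC-MS/MS with channel sums equalised. Duplicate values are given as log-two fold change in thermal stability relative to solvent controls.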
# [2] = compound: CCCS(=O)(=O)Nc1ccc(F)c(C(=O)c2c[nH]c3ncc(Cl)cc23)c1F
# How it was run: as §1
# [3] = compound: CCN(CCCOc1ccc2c(Nc3cc(CC(=O)Nc4cccc(F)c4)[nH]n3)ncnc2c1)CCOP(=O)(O)O [barasertib]
# How it was run: as §1
# [4] = compound: CC[C@@H]1C(=O)N(C)c2cnc(Nc3ccc(C(=O)NC4CCN(C)CC4)cc3OC)nc2N1C1CCCC1
# How it was run: as §1
# [5] = compound: CC[C@@H]1C(=O)N(C)c2cnc(Nc3ccc(C(=O)N[C@H]4CC[C@H](N5CCN(CC6CC6)CC5)CC4)cc3OC)nc2N1C(C)C [volasertib]
# How it was run: as §1
# [6] = compound: CCn1c(C(=O)N(C2CC2)C2CC2)cc2c3c(ncn3C)c(Nc3cc(C)n(C)n3)nc21
# How it was run: as §1
# [7] = compound: CCn1cc(-c2ccnc3[nH]c(-c4cccc(CN(C)C)c4)cc23)c(-c2ccc(NC(=O)N(C)C)cc2)n1
# How it was run: as §1
# [8] = compound: CN1CCC(CNc2ccc3ncc(-c4cccc(OC(F)(F)F)c4)n3n2)CC1
# How it was run: as §1
# [9] = compound: CN1CCN(CCOc2cc(OC3CCOCC3)c3c(Nc4c(Cl)ccc5c4OCO5)ncnc3c2)CC1 [saracatinib]
# How it was run: as §1
# [10] = compound: CN1CCN(c2nc(C3=C(c4c[nH]c5ccccc45)C(=O)NC3=O)c3ccccc3n2)CC1 [sotrastaurin]
# How it was run: as §1
# Chain of UniProt O60244 (O60244 whole entry, looked up): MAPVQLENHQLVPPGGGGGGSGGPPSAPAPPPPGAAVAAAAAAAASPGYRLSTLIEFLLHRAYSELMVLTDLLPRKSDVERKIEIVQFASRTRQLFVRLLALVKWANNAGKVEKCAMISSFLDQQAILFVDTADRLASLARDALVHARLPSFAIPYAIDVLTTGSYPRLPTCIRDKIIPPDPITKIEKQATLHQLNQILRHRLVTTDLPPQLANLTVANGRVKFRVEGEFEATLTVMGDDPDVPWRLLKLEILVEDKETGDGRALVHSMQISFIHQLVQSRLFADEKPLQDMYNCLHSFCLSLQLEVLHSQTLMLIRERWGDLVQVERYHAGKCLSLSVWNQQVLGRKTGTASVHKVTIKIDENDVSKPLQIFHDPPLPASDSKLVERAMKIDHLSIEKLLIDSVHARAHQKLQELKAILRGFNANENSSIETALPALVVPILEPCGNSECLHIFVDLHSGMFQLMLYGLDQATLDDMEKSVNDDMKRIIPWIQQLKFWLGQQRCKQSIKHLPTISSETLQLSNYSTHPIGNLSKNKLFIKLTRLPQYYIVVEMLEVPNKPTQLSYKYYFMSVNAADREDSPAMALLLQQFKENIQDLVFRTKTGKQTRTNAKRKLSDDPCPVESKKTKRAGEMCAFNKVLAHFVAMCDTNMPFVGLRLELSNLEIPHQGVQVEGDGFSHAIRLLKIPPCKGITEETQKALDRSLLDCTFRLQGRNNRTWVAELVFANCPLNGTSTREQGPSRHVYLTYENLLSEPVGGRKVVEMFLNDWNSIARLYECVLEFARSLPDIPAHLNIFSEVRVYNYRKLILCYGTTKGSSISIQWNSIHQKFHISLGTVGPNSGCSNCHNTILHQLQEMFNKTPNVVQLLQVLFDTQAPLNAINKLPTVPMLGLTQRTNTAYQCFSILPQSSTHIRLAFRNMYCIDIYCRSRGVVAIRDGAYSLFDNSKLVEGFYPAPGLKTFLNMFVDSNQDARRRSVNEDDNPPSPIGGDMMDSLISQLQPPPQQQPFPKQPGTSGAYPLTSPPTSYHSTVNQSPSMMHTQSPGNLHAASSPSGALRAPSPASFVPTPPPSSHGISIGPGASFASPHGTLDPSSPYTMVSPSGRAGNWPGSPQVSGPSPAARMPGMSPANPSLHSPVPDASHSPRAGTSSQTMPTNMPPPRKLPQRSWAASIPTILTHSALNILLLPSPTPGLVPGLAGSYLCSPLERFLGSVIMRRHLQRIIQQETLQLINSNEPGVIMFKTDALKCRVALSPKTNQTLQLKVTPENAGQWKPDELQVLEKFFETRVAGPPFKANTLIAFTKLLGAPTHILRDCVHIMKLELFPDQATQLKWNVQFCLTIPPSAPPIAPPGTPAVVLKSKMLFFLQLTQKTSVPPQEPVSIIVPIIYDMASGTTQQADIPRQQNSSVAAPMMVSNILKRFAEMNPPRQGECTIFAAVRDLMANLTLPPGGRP
# Chain of UniProt P46734 (P46734 whole entry, looked up): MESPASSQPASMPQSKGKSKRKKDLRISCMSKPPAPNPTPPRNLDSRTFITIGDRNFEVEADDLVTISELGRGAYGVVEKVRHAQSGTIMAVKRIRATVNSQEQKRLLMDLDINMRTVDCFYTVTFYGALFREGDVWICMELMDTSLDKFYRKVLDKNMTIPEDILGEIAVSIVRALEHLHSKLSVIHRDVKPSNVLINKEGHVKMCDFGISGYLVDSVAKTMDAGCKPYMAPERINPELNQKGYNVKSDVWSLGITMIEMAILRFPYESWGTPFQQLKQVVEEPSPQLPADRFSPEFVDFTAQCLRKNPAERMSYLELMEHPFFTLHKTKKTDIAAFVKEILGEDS
# Chain of UniProt Q9HAP2 (Q9HAP2 whole entry, looked up): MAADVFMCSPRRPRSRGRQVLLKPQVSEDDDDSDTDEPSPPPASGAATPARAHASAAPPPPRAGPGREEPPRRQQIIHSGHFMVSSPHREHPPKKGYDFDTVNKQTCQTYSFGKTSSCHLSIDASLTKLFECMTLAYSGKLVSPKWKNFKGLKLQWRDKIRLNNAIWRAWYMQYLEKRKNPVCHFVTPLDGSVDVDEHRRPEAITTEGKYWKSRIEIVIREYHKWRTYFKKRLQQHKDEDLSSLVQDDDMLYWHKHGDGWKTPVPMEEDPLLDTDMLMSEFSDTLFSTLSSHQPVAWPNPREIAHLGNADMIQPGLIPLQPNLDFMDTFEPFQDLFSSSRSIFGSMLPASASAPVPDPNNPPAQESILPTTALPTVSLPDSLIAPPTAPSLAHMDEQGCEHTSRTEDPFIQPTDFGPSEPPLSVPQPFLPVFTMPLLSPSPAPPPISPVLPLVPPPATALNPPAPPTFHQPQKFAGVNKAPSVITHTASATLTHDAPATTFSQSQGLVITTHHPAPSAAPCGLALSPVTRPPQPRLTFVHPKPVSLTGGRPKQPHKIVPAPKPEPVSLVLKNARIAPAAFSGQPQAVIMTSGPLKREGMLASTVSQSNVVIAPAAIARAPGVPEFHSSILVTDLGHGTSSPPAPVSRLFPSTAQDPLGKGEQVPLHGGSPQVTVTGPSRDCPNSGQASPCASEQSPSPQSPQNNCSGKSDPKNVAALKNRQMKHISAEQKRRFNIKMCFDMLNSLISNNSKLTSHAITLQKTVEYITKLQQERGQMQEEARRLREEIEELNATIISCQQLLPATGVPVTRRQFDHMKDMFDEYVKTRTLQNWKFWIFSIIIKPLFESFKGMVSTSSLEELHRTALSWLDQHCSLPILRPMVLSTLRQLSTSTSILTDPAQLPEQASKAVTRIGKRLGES
# Chain of UniProt O95297 (O95297 whole entry, looked up): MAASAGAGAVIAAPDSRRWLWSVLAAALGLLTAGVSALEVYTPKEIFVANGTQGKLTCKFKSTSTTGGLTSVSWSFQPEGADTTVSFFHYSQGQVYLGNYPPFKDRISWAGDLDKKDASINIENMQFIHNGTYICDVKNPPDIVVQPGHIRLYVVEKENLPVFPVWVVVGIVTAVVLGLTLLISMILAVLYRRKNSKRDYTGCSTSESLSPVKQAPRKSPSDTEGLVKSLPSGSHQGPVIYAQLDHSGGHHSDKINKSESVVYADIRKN
# Chain of UniProt Q86V48 (Q86V48 whole entry, looked up): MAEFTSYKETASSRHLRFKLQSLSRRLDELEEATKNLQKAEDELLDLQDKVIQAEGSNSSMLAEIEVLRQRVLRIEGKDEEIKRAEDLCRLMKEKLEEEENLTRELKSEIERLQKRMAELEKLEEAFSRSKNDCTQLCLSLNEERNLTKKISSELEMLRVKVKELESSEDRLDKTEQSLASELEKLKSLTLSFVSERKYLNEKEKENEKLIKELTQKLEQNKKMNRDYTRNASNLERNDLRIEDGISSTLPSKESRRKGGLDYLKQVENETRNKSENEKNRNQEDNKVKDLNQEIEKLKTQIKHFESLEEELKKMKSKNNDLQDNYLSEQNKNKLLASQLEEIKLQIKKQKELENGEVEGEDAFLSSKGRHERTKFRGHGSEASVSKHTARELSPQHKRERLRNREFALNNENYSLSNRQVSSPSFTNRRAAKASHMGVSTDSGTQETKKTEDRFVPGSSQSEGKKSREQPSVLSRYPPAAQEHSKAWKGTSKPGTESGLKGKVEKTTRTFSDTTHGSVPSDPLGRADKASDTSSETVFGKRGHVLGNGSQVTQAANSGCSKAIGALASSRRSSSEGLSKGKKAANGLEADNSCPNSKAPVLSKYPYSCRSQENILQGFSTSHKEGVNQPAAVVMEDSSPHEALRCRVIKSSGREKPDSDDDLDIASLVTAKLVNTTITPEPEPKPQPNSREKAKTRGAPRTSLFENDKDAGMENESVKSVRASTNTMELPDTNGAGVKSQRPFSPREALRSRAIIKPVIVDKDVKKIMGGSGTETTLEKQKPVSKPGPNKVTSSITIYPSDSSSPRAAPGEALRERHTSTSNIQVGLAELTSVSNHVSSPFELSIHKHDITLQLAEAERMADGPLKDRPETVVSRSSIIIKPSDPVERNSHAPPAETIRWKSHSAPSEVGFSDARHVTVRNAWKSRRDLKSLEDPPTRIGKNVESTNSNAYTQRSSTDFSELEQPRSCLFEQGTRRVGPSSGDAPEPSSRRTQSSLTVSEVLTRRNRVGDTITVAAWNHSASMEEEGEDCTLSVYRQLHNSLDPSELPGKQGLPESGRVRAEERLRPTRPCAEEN
# Chain of UniProt Q16539 (Q16539 whole entry, looked up): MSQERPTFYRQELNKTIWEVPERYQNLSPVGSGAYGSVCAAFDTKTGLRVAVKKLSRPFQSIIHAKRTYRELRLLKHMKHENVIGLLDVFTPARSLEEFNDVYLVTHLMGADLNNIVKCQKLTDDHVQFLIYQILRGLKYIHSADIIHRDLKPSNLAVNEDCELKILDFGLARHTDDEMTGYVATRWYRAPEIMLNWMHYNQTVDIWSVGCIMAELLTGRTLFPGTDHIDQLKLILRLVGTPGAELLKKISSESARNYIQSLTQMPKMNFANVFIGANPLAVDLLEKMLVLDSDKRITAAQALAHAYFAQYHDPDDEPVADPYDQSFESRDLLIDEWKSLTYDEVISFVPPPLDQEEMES
# Chain of UniProt Q00013 (Q00013 whole entry, looked up): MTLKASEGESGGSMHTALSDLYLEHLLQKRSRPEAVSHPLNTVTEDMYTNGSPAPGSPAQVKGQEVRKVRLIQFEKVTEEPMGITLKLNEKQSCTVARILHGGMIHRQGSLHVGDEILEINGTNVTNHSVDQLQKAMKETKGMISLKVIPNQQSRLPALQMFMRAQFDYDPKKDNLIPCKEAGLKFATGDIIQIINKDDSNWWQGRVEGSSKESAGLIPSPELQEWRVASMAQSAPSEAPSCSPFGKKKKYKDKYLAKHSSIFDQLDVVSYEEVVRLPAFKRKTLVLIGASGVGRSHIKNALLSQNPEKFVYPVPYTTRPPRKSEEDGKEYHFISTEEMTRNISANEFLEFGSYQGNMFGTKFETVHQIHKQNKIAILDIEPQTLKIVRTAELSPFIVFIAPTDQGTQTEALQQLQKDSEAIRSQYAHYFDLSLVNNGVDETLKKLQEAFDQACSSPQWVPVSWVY
# Chain of UniProt O14880 (O14880 whole entry, looked up): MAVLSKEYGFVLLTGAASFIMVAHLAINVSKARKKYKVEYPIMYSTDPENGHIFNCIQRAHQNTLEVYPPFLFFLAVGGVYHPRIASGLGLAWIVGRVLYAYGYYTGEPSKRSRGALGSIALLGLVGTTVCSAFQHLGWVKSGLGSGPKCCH
Target,log2 fold change [1],log2 fold change [2],log2 fold change [3],log2 fold change [4],log2 fold change [5],log2 fold change [6],log2 fold change [7],log2 fold change [8],log2 fold change [9],log2 fold change [10]
KRR1 (UniProt Q13601),0.057,0.01,0.026,0.065,-0.015,0.023,-0.006,-0.026,0.003,-0.021
MAPK3 (UniProt P27361),0.013,-0.024,-0.026,0.01,-0.011,-0.031,0,0.026,0,-0.017
LRPPRC (UniProt H7C3W8),0.566,–,–,–,–,–,–,–,–,–
MAPK14 (UniProt Q16539),0.175,0.081,0.021,-0.192,-0.056,-0.052,-0.035,0.093,0.226,-0.058
MICU2 (UniProt Q8IYU8),-0.061,0.043,0.109,-0.023,0,-0.036,0.013,-0.101,0.021,0.126
LSM8 (UniProt O95777),-0.054,0.018,0.355,-0.019,0.027,0,-0.058,0.052,-0.005,-0.017
KNSTRN (UniProt Q9Y448),-0.012,0.021,0.022,0.01,0.004,0.086,0.063,-0.095,0.009,-0.03
MAP2K2 (UniProt P36507),0.224,0.184,0.026,-0.076,-0.089,0.008,0.252,-0.047,0.093,-0.002
MIF4GD isoform 3 (UniProt A9UHW6),0.016,0.009,0.051,-0.019,-0.012,0.037,0.028,0.015,0.02,0.017
MPZL1 (UniProt O95297),0.037,0.001,0.024,0.057,0.035,0.027,0.262 (active),-0.052,0.045,-0.022
L3HYPDH (UniProt Q96EM0),0.04,0.033,0.015,0.002,-0.017,0.011,0.01,0.012,-0.027,-0.008
MRPL10 isoform 2 (UniProt Q7Z7H8),0.027,0.033,0.132,0.03,-0.037,-0.063,0.075,-0.032,-0.005,0.068
LUZP1 (UniProt Q86V48),0.037,0.003,0.013,0.086,-0.015,0.012,0.108,0.014,-0.024,-0.01
MPP1 (UniProt Q00013),0.014,-0.005,-0.014,0.001,-0.029,-0.011,-0.008,-0.034,-0.001,-0.007
LPCAT1 (UniProt Q8NF37),-0.009,0.07,0.012,0.037,0.097,-0.072,-0.39 (active),0.099,0.079,0.032
MAP2K3 isoform 3 (UniProt P46734),0.065,-0.042,0.032,-0.125,0.07,-0.063,0.191,0.04,0.113,-0.008
KLC2 (UniProt Q9H0B6),0.066,0.042,0.042,-0.043,-0.074,-0.009,-0.015,-0.069,0.008,-0.016
MED16 (UniProt Q9Y2X0),-0.059,0.008,-0.113,-0.04,-0.036,0.056,0.177,-0.189,-0.014,-0.018
MGST3 (UniProt O14880),0.012,0.01,-0.056,0.078,0.076,0.006,0.286 (active),-0.082,-0.017,-0.015
LAGE3 (UniProt Q14657),0.016,0.004,0.128,-0.032,0.005,0.058,-0.024,-0.003,0.019,-0.024
MRPL19 (UniProt P49406),0.026,0.029,0.001,-0.139,-0.056,0,0.026,-0.053,0.016,-0.016
MAPK8 isoform 3 (UniProt P45983),0.06,0.022,0.007,-0.123,-0.02,-0.005,0.013,0.055,0.027,0.01
LARP4B (UniProt Q92615),-0.014,0.011,-0.033,-0.029,-0.042,0.08,-0.116,0.038,0.011,-0.019
MLXIP (UniProt Q9HAP2),0.004,0.013,0.019,-0.032,-0.041,0.028,-0.045,0.093,0,0.008
MBD2 (UniProt Q9UBB5),-0.014,0.016,-0.009,0.059,-0.021,0.073,-0.005,-0.007,-0.036,-0.089
LIMS1 isoform 3 (UniProt P48059),-0.055,-0.006,0.014,0.008,0.024,-0.002,-0.005,0.045,0.014,-0.162
MED14 (UniProt O60244),-0.078,0.003,0.015,-0.084,-0.023,0.008,-0.008,0.009,-0.001,0.008
MICU1 isoform 3 (UniProt Q9BPX6),-0.055,-0.004,0.094,0.002,-0.005,0.091,0.234 (active),-0.422 (active),0.006,0.044
LETM1 (UniProt O95202),0.029,0.005,-0.015,-0.012,0.01,-0.015,0.08,-0.287 (active),-0.002,-0.014
MED12 isoform 2 (UniProt Q93074),-0.075,0.005,0.057,-0.012,-0.065,0.037,0.002,-0.066,0.026,0.022
